# Test results published in paper PMC7862700, “An all-to-all approach to the identification of sequence-specific readers for epigenetic DNA modifications on cytosine”.
# Experiments:
# Test in all cases: DAPPL (digital affinity profiling via proximity ligation, sequencing); 10 mM Tris-HCl pH 7.5, 50 mM NaCl, 1 mM DTT, 4% glycerol, room temperature, 30 min; GST-TFs on glutathione beads, 16-mer random dsDNA library, 0.1% formaldehyde crosslink after washing; high values mean tight binding
# FLI1 = biological target: T1, FLI1 (Homo sapiens, UniProt Q01543 1-452); details: protein: recombinant; tags: N-terminal GST; dsDNA, one strand shown
# T1 sequence: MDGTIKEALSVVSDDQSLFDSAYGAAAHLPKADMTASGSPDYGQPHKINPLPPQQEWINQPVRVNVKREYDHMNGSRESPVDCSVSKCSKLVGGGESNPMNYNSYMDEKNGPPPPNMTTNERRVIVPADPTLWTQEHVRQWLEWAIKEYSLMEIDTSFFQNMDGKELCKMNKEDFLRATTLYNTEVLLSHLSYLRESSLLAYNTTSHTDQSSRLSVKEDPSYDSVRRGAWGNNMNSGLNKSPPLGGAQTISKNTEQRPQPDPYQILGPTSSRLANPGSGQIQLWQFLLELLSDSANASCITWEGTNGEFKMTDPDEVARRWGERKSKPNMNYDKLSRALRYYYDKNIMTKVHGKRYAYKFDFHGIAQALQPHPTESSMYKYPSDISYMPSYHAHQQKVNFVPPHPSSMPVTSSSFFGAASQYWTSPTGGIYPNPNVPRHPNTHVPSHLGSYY
# How it was run: (§1)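 Pools of DNA-barcoded human transcription factors, expressed in yeast as GST fusions on glutathione beads and combined with a tag-only sample, were incubated with 200 nmole of a 16-mer random double-stranded DNA library. Incubation took 30 min at room temperature in Tris/NaCl/DTT/glycerol buffer and was followed by washing, 0.1% formaldehyde crosslinking, proximity ligation (BsaI/T4 ligase, 1 h, 37 °C), PCR amplification and sequencing on an Illumina NextSeq500. Binding signal is the ratio of a hexamer's read frequency for a factor to its frequency for the tag-only sample.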
# ELK1 = biological target: T2, ELK1 (Homo sapiens, UniProt P19419 1-428); details: protein: recombinant; tags: N-terminal GST; dsDNA, one strand shown
# T2 sequence: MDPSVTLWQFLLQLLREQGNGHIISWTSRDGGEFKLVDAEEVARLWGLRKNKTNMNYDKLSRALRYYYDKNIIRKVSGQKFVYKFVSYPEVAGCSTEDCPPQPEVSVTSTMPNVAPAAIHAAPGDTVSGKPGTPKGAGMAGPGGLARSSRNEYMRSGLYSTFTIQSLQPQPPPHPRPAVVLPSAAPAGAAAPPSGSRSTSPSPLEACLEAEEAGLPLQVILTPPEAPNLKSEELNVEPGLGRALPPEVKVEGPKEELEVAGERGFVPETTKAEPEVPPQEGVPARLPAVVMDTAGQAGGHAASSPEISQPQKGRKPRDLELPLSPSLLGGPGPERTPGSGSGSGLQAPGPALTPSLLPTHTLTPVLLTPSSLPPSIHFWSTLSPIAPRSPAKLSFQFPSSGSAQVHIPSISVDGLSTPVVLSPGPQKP
# How it was run: as §1
# GABPA = biological target: T3, GABPA (Homo sapiens, UniProt Q06546 1-454); details: protein: recombinant; tags: N-terminal GST; dsDNA, one strand shown
# T3 sequence: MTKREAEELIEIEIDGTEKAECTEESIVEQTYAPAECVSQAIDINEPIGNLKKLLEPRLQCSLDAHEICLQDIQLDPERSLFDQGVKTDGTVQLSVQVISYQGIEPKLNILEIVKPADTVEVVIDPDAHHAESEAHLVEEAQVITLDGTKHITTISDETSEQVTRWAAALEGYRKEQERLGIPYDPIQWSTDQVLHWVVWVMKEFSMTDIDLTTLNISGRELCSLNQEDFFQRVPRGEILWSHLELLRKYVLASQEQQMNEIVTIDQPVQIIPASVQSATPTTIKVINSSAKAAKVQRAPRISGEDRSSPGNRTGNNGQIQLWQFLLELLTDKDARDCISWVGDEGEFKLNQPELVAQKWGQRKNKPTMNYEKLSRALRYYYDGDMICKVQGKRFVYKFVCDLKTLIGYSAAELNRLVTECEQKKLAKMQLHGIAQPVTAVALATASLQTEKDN
# How it was run: as §1
# ERG = biological target: T4, ERG (Homo sapiens, UniProt P11308 1-479); details: protein: recombinant; tags: N-terminal GST; dsDNA, one strand shown
# T4 sequence: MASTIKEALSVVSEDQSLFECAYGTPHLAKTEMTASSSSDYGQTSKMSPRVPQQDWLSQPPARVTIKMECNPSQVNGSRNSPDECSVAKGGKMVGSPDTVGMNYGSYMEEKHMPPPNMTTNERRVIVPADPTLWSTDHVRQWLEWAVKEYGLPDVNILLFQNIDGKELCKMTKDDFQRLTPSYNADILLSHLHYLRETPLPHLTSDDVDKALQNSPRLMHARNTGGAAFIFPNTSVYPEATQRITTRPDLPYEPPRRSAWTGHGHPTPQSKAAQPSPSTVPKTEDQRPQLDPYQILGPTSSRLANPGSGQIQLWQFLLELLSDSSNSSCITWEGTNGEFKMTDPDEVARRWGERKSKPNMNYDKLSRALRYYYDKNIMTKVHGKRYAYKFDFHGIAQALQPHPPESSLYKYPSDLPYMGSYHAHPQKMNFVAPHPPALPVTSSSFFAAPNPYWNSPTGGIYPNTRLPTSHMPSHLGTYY
# How it was run: as §1
# ELF1 = ELF1 (Homo sapiens, UniProt P32519 1-619); details: protein: recombinant; tags: N-terminal GST; dsDNA, one strand shown
# Chain of ELF1 (P32519 whole entry): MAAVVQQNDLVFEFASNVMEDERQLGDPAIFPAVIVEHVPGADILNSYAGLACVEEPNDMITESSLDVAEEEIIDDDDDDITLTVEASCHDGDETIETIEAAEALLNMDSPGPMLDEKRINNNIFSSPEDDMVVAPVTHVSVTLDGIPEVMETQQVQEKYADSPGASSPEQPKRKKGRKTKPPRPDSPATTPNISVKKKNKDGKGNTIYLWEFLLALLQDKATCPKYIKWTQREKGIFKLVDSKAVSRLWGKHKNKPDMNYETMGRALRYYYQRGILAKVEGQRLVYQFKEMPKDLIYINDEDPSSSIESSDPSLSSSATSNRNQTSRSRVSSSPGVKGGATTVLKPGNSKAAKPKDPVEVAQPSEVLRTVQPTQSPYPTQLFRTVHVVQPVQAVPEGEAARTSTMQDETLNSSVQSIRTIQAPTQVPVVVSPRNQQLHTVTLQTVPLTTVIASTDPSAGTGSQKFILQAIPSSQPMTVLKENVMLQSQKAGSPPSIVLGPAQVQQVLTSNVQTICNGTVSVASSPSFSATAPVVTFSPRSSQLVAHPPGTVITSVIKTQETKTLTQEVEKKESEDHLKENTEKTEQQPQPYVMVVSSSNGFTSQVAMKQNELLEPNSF
# How it was run: as §1
# EHF = biological target: T5, EHF (Homo sapiens, UniProt Q9NZC4 1-300); details: protein: recombinant; tags: N-terminal GST; dsDNA, one strand shown
# T5 sequence: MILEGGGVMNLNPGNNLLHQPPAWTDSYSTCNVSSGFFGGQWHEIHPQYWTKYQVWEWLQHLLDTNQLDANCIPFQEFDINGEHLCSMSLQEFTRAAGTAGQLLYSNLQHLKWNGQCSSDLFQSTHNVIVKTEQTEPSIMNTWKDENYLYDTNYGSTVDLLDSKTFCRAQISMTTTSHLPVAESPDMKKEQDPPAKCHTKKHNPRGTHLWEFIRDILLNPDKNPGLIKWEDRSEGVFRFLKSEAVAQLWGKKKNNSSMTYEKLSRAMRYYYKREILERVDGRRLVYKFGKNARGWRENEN
# How it was run: as §1
# SPI1 = SPI1 (Homo sapiens, UniProt P17947 1-270); details: protein: recombinant; tags: N-terminal GST; dsDNA, one strand shown
# How it was run: as §1
# SPIB = SPIB (Homo sapiens, UniProt Q01892 1-262); details: protein: recombinant; tags: N-terminal GST; dsDNA, one strand shown
# Chain of SPIB (Q01892 whole entry): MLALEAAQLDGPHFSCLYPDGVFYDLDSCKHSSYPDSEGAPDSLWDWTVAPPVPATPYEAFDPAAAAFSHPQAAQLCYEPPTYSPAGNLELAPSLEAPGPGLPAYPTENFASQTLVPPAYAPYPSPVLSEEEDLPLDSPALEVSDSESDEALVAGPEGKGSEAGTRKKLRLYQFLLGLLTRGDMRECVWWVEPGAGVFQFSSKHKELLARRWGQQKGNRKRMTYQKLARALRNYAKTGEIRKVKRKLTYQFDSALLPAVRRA
# How it was run: as §1
# ELK3 = biological target: T6, ELK3 (Homo sapiens, UniProt P41970 1-407); details: protein: recombinant; tags: N-terminal GST; dsDNA, one strand shown
# T6 sequence: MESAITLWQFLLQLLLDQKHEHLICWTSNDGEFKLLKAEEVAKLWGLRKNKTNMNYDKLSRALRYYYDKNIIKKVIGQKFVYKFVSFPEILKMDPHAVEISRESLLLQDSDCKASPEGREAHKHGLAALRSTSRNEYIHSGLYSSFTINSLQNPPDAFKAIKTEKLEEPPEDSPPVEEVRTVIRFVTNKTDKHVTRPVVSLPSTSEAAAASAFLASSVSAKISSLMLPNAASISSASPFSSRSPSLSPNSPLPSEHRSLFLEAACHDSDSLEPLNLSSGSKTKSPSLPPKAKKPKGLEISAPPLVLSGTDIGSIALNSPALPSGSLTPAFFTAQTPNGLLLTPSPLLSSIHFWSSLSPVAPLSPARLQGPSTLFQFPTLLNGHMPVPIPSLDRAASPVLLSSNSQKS
# How it was run: as §1
# FEV = biological target: T7, FEV (Homo sapiens, UniProt Q99581 1-238); details: protein: recombinant; tags: N-terminal GST; dsDNA, one strand shown
# T7 sequence: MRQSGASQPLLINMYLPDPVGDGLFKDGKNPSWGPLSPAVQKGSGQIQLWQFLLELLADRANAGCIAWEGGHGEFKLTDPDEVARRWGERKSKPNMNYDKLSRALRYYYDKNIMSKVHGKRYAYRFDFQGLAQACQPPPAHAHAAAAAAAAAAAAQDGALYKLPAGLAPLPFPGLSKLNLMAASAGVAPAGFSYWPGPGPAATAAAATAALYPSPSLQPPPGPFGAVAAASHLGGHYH
# How it was run: as §1
# ETV5 = ETV5 (Homo sapiens, UniProt P41161 1-510); details: protein: recombinant; tags: N-terminal GST; dsDNA, one strand shown
# Chain of ETV5 (P41161 whole entry): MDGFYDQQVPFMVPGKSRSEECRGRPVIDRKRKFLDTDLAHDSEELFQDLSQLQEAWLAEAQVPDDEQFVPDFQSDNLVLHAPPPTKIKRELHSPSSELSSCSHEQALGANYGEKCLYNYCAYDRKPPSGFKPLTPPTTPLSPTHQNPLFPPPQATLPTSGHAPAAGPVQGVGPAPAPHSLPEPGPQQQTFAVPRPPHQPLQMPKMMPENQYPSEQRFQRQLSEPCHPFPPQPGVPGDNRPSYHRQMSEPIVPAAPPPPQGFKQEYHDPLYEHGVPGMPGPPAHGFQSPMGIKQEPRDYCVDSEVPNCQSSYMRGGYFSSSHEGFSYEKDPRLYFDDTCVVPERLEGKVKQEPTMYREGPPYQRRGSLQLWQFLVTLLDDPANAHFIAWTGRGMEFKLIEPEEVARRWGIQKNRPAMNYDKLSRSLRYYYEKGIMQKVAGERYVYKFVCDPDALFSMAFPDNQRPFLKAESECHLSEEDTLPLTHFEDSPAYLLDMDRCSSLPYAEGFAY
# How it was run: as §1
# HSF1 = HSF1 (Homo sapiens, UniProt Q00613 1-529); details: protein: recombinant; tags: N-terminal GST; chain copies: 3; dsDNA, one strand shown
# Chain of HSF1 (Q00613 whole entry): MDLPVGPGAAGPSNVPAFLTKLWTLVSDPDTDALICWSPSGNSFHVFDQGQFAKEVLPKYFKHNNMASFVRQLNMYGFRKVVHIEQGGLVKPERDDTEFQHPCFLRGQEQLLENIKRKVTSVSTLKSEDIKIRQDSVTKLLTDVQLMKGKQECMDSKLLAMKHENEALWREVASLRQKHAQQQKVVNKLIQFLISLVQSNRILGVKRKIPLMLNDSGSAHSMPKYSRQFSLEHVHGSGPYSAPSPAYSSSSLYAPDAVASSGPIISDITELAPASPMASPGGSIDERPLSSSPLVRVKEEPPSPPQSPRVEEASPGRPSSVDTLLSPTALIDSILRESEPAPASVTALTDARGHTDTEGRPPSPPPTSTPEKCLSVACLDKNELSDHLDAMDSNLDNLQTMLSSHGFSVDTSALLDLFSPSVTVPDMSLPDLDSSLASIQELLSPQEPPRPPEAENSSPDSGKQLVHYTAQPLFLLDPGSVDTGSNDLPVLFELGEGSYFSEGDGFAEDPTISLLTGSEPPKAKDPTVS
# How it was run: as §1
# SPIC = biological target: T8, SPIC (Homo sapiens, UniProt Q8N5J4 1-248); details: protein: recombinant; tags: N-terminal GST; dsDNA, one strand shown
# T8 sequence: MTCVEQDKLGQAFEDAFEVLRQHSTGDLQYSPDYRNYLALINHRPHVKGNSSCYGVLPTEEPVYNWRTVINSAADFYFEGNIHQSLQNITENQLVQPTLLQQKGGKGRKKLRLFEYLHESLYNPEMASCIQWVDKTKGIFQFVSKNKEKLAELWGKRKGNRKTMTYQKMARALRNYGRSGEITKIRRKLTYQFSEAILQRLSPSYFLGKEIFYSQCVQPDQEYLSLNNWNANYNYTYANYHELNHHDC
# How it was run: as §1
# ELF4 = ELF4 (Homo sapiens, UniProt Q99607 1-663); details: protein: recombinant; tags: N-terminal GST; dsDNA, one strand shown
# Chain of ELF4 (Q99607 whole entry): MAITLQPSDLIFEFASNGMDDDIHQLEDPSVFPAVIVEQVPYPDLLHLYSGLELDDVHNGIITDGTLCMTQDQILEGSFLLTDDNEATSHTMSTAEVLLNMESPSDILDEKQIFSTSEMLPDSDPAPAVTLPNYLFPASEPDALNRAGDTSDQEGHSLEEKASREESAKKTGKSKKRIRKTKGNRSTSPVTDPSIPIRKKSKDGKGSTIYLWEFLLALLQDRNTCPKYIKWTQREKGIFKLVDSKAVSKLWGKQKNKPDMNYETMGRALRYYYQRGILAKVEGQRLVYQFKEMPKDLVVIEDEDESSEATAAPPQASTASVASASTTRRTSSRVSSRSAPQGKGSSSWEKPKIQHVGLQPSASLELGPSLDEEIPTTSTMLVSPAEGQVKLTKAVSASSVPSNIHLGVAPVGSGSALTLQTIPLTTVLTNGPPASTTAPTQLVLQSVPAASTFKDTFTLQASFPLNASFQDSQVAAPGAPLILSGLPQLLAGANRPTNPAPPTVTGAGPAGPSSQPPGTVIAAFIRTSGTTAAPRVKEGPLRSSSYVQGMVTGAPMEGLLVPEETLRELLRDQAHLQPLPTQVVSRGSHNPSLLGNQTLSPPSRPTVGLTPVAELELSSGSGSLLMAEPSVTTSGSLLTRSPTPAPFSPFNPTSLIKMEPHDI
# How it was run: as §1
# ELK4 = biological target: T9, ELK4 (Homo sapiens, UniProt P28324-2 1-405); details: protein: recombinant; tags: N-terminal GST; dsDNA, one strand shown
# T9 sequence: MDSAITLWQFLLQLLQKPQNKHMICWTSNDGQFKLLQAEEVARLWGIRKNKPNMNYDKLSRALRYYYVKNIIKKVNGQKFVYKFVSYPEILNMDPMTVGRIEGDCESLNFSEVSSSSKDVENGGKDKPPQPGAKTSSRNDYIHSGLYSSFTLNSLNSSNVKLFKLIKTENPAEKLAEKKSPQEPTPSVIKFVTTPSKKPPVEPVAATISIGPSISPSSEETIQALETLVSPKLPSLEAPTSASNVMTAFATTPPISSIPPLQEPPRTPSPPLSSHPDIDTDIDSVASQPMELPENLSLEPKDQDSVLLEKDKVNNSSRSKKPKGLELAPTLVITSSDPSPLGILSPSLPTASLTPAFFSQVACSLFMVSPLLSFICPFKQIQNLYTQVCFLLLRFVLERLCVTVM
# How it was run: as §1
# ETV2 = biological target: T10, ETV2 (Homo sapiens, UniProt O00321 1-342); details: protein: recombinant; tags: N-terminal GST; dsDNA, one strand shown
# T10 sequence: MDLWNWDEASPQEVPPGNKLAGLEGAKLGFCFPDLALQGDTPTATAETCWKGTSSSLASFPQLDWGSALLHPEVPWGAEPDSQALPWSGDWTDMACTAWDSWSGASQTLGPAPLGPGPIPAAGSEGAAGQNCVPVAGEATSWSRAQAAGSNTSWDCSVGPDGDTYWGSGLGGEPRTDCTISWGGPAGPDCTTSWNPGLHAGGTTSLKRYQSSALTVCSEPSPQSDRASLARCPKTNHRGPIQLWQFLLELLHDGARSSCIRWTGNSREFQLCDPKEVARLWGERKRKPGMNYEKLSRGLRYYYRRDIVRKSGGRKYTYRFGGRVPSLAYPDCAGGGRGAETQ
# How it was run: as §1
# ELF3 = biological target: T11, ELF3 (Homo sapiens, UniProt P78545 1-371); details: protein: recombinant; tags: N-terminal GST; dsDNA, one strand shown
# T11 sequence: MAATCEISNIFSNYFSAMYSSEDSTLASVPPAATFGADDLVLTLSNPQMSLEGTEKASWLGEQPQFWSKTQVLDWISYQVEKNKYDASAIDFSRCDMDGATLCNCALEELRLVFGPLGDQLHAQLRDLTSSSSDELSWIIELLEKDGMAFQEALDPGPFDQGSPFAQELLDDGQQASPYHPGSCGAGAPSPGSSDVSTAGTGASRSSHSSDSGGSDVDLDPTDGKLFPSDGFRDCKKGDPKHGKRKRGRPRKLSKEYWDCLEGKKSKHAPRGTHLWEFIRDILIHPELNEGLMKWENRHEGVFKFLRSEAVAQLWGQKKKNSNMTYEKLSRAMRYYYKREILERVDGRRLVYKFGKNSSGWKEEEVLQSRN
# How it was run: as §1
# CRX = CRX (Homo sapiens, UniProt O43186 1-299); details: protein: recombinant; tags: N-terminal GST; dsDNA, one strand shown
# Chain of CRX (O43186 whole entry): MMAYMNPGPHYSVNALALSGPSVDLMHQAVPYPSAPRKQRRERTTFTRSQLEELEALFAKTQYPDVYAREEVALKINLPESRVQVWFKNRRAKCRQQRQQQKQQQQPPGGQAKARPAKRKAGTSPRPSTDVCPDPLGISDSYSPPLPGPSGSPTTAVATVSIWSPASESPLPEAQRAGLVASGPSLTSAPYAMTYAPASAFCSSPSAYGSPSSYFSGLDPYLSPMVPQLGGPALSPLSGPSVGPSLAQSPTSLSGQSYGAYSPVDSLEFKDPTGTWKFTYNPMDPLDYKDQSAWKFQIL
# How it was run: as §1
# ETV1 = ETV1 (Homo sapiens, UniProt P50549 1-477); details: protein: recombinant; tags: N-terminal GST; dsDNA, one strand shown
# Chain of ETV1 (P50549 whole entry): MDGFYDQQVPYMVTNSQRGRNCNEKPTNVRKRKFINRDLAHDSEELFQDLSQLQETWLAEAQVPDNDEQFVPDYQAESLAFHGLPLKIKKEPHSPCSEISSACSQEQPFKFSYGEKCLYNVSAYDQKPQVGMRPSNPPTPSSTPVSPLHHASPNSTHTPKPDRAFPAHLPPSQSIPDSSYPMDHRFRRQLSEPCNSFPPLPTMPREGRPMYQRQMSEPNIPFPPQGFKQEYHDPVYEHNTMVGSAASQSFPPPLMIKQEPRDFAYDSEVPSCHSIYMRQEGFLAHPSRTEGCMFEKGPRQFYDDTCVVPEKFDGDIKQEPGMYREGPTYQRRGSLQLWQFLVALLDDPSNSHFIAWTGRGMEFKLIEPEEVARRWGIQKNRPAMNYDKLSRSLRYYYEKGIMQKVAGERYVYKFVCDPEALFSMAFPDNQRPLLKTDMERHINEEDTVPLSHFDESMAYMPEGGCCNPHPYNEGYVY
# How it was run: as §1
sequence,measurement,setting,value
AAAAAG,binding signal,FLI1,"1.18 fold enrichment (6-mer frequency, TF over GST control)"
same,binding signal,ELK1,"1.18 fold enrichment (6-mer frequency, TF over GST control)"
same,binding signal,GABPA,"1.25 fold enrichment (6-mer frequency, TF over GST control)"
same,binding signal,ERG,"1.19 fold enrichment (6-mer frequency, TF over GST control)"
same,binding signal,ELF1,"1.13 fold enrichment (6-mer frequency, TF over GST control)"
same,binding signal,EHF,"1.22 fold enrichment (6-mer frequency, TF over GST control)"
same,binding signal,SPI1,"1.72 fold enrichment (6-mer frequency, TF over GST control)"
same,binding signal,SPIB,"1.29 fold enrichment (6-mer frequency, TF over GST control)"
same,binding signal,ELK3,"1.2 fold enrichment (6-mer frequency, TF over GST control)"
same,binding signal,FEV,"1.2 fold enrichment (6-mer frequency, TF over GST control)"
same,binding signal,ETV5,"1.3 fold enrichment (6-mer frequency, TF over GST control)"
same,binding signal,HSF1,"1.34 fold enrichment (6-mer frequency, TF over GST control)"
same,binding signal,SPIC,"1.13 fold enrichment (6-mer frequency, TF over GST control)"
same,binding signal,ELF4,"1.26 fold enrichment (6-mer frequency, TF over GST control)"
same,binding signal,ELK4,"1.32 fold enrichment (6-mer frequency, TF over GST control)"
same,binding signal,ETV2,"1.08 fold enrichment (6-mer frequency, TF over GST control)"
same,binding signal,ELF3,"1.28 fold enrichment (6-mer frequency, TF over GST control)"
same,binding signal,CRX,"1.2 fold enrichment (6-mer frequency, TF over GST control)"
same,binding signal,ETV1,"1.26 fold enrichment (6-mer frequency, TF over GST control)"
